The values that follow come from PubChem BioAssay (Tox21).

The structures appear in SMILES notation. Values joined by “and” are separate entries in the source; they are usually repeats but may differ in a detail not shown here. Identical values can stand only once. Inconclusive results are not listed. Some compounds were tested as several samples or in several runs, with calls that do not always agree. Active and inactive are the calls of the source. Unless noted, calls come from the whole dose curve; as a rule, active = well fitted curve in the direction sought with a large enough effect in the repeat runs; inconclusive = weak or mixed curves; inactive = no such curve, though single readings can be large; an effect the other way counts as inactive or inconclusive.

A short description of assay [1]: qHTS assay to identify small molecule antagonists of the sonic hedgehog signaling (Shh) pathway (AID 1259369; calls by dose curve; note: nearly all actives have a fitted effect of over 45% in size; note: potency is the fitted concentration of half-maximal effect). In a few lines:
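Antagonist mode: compound added to 3T3 Gli1-Luc cells followed by conditioned-medium stimulation, 24 h at 37 C, 5% CO2. Inhibition taken as loss of Gli1-driven luciferase luminescence.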

Assay [2] deals with Estrogen receptor beta (Homo sapiens) (UniProt Q92731). As to the kind of experiment: qHTS assay to identify small molecule agonists of the estrogen receptor beta (ER-beta) signaling pathway (AID 1259377; active = well fitted activation curve with a large enough effect in the signal ratio in the repeat runs, not every such curve was filed as active; the % refers to the signal ratio). In a few lines:
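HEK293T ER-beta-UAS-bla; 2% charcoal-stripped FBS; cells pre-incubated 6 hr, compound 16 hr, 37C/5% CO2; LiveBLAzer B/G FRET substrate 2 h RT; fluorescence intensity read.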
A general note: Quantitative high-throughput screening tests each substance at several concentrations.

Assay [3] has the same target. As to the kind of experiment: qHTS assay to identify small molecule antagonists of the estrogen receptor beta (ER-beta) signaling pathway (AID 1259378; active = well fitted inhibition curve with a large enough effect in the signal ratio in the repeat runs, not every such curve was filed as active; the % refers to the signal ratio). An outline of the steps: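 ER-beta-UAS-bla HEK293T cells in 2% charcoal-stripped FBS medium treated with compound plus 1nM final 17-beta-estradiol for 16 hr at 37C. Beta-lactamase reporter read by FRET substrate fluorescence after 2 hours at room temperature.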

Assay [4] in a line: qHTS assay to identify small molecule agonists of the androgen receptor (AR) signaling pathway in the presence of an antagonist - cell viability counter screen (AID 1259379).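 Note: MDA-kb2 human breast cancer cells carrying an MMTV luciferase reporter; series mostly up to about 92 µM; nearly all actives have a fitted effect of over 25% in size.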 In a few lines: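 Cytotoxicity counter-screen run in the same wells as the nilutamide-challenged (3.0 µM final) AR agonist assay in MDA-kb2 cells. Compounds tested at 15 concentrations for 16 h, 37 °C without CO2; CellTiter-Fluor fluorescence read.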

Assay [5] is described as follows: qHTS assay to identify small molecule agonists of the estrogen receptor beta (ER-beta) signaling pathway - cell viability counter screen (AID 1259380). Note: nearly all actives have a fitted effect of over 30% in size. Note: potency is the fitted concentration of half-maximal effect. In a few lines: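 Cell viability counter screen: CellTiter-Glo luminescence (30 min, room temperature) measured in the same wells as the beta-lactamase readout, after 16 hr compound exposure at 37C of ER-beta-bla HEK293T cells in 2% charcoal-stripped FBS medium.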

Assay [6] is described as follows: qHTS assay to identify small molecule antagonists of the estrogen receptor beta (ER-beta) signaling pathway - cell viability counter screen (AID 1259382). Note: nearly all actives have a fitted effect of over 55% in size. Note: potency is the fitted concentration of half-maximal effect. An outline of the steps: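 Cytotoxicity was measured in the same wells by CellTiter-Glo luminescence after 30 min at room temperature. Cells were ER-beta-bla HEK293T in charcoal-stripped serum, given compound together with 1 nM E2 and incubated 16 h at 37C.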

Assay [7] is described as follows: qHTS assay to identify small molecule agonists or antagonists of the thyroid stimulating hormone receptor (TSHR) signaling pathway - wild type cell line counter screen (AID 1259384; calls by dose curve). In a few lines:
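Wild-type Hek293 cells, 800/well, 18 h at 37C, then compound with Ro20-1724 for 30 min RT. cAMP by HTRF (cAMP-d2/anti-cAMP cryptate), 1 h RT, fluorescence read. 15 concentrations, triplicates.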

Assay [8] has as its target Thyrotropin receptor (Homo sapiens) (UniProt P16473). As to the kind of experiment: qHTS assay to identify small molecule antagonists of the thyroid stimulating hormone receptor (TSHR) signaling pathway (AID 1259385; calls by dose curve; note: nearly all actives have a fitted effect of over 20% in size). An outline of the steps: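 TSHR-HEK293 cells (800/well) plated 18 h, then compounds with Ro20-1724 and TSH at 1.5 ng/mL final, 30 min at room temperature. cAMP quantified by HTRF (cAMP-d2/anti-cAMP-cryptate, 1 h); 15 concentrations in triplicate.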

A short description of assay [9]: qHTS assay to identify small molecule agonists of the estrogen receptor alpha (ER-alpha) signaling pathway in the presence of an antagonist - cell viability counter screen (AID 1259386). Note: series mostly up to about 92 µM; nearly all actives have a fitted effect of over 30% in size. An outline of the steps:
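Compounds tested at 15 concentrations for 22 h at 37C alongside 10.0nM (final) ICI-182,780 antagonist, in VM7Luc4E2 cells grown in phenol red-free, charcoal-stripped medium. Viability read by CellTiter-Fluor fluorescence after 1 h reagent incubation.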

Assay [10] deals with Progesterone receptor (Homo sapiens) (UniProt P06401). Description: qHTS assay to identify small molecule agonists of the progesterone receptor (PR) signaling pathway (AID 1346784; calls by dose curve; note: nearly all actives have a fitted effect of over 30% in size). In a few lines: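 Beta-lactamase reporter read-out: after 16 hr compound treatment at 37C and a further 2 hr at room temperature with LiveBLAzer B/G FRET substrate, fluorescence was measured in PR-UAS-bla HEK 293T cells grown in 2% charcoal-stripped serum.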
Chain of Progesterone receptor (Homo sapiens) (P06401 whole entry, looked up): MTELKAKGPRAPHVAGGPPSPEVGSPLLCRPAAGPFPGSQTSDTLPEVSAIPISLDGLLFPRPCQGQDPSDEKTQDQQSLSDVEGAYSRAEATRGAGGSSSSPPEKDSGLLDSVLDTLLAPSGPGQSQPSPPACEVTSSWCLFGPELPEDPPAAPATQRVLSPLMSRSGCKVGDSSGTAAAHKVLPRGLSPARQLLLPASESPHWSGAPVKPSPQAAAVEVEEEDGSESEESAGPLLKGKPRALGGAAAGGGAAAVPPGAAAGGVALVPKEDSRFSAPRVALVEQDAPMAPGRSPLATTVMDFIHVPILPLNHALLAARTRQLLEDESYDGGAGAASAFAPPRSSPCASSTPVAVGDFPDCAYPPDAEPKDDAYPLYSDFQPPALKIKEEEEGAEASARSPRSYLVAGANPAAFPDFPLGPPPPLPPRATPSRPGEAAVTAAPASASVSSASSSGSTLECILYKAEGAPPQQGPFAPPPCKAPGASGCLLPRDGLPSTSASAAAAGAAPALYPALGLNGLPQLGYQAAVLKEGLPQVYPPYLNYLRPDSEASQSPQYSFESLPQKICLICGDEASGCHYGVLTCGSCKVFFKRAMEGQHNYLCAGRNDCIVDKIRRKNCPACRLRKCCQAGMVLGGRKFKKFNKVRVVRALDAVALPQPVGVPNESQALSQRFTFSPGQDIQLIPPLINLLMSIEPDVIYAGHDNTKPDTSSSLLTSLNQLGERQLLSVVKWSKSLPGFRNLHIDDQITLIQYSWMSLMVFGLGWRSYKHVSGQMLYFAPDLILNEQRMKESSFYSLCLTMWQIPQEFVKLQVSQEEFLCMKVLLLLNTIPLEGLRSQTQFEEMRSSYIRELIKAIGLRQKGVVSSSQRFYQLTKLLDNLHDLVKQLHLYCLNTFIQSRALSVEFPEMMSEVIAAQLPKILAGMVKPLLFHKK

Assay [11] shares this target. As to the kind of experiment: qHTS assay to identify small molecule antagonists of the progesterone receptor (PR) signaling pathway (AID 1346795; active = well fitted inhibition curve with a large enough effect in the signal ratio in the repeat runs, not every such curve was filed as active; the % refers to the signal ratio; note: potency is the fitted concentration of half-maximal effect). An outline of the steps: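 Read-out is fluorescence from the LiveBLAzer B/G FRET substrate, cleaved by a UAS-controlled beta-lactamase in PR-UAS-bla HEK293T cells after 16 hr exposure to compound plus 1 nM promegestone (final), followed by 2 hr at room temperature.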

Assay [12] is described as follows: qHTS assay to identify small molecule antagonists of the progesterone receptor (PR) signaling pathway - cell viability counter screen (AID 1346798). Note: series mostly up to about 92 µM; nearly all actives have a fitted effect of over 50% in size. In a few lines: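 HEK293T PR-UAS-bla, 2% charcoal-stripped FBS; 4 hr pre-plate; cpd + R5020, 16 h 37C; LiveBLAzer read first; then CellTiter-Glo 30 min RT, luminescence.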
Assay [13] is described as follows: qHTS assay to identify small molecule agonists of the progesterone receptor (PR) signaling pathway - cell viability counter screen (AID 1346799; calls by dose curve; note: nearly all actives have a fitted effect of over 45% in size; note: potency is the fitted concentration of half-maximal effect). An outline of the steps: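 Luminescence from CellTiter-Glo, added after the beta-lactamase FRET read in the same wells, gave cytotoxicity in PR-UAS-bla HEK293T cells treated with compounds for 16 hr at 37C.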
Assay [14] is described as follows: qHTS assay to identify small molecule antagonists of the TGF-beta/Smad signaling pathway - cell viability counter screen (AID 1346824). Note: nearly all actives have a fitted effect of over 50% in size. An outline of the steps: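 SBE-bla HEK 293T cells, incubated overnight, then compound plus 0.25 ng/mL TGF-beta1 (stock added) for 5 hr at 37 C. Viability was read in the same wells by CellTiter-Glo luminescence after 30 min at room temperature.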

The nature of assay [15]: qHTS assay to identify small molecule agonists of the TGF-beta/Smad signaling pathway - cell viability counter screen (AID 1346829). Note: top concentration of the series differs between compounds; nearly all actives have a fitted effect of over 45% in size. An outline of the steps: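 CellTiter-Glo luminescence readout; SBE-bla HEK 293T cells, overnight plating, compound 5 hr at 37 C/5% CO2, then bla substrate 2 hr RT, then CellTiter-Glo 30 min RT.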
Assay [16] is described as follows: qHTS assay to identify small molecule agonists of the TGF-beta/Smad signaling pathway (AID 1346859; active = well fitted activation curve with a large enough effect in the signal ratio in the repeat runs, not every such curve was filed as active; the % refers to the signal ratio; note: series mostly up to about 77 µM). In a few lines: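 SBE-bla HEK 293T, 4,000 cells/well, plated o/n; cpd in DMSO, 5 hr, 37 C/5% CO2; B/G FRET substrate 2 hr RT; ex 405, em 460/530 nm.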
In assay [17] the target is Thyrotropin-releasing hormone receptor (Homo sapiens) (UniProt P34981). As to the kind of experiment: qHTS assay to identify small molecule antagonists of the thyrotropin-releasing hormone receptor (TRHR) signaling pathway (AID 1346877; active = well fitted inhibition curve with a large enough effect in the repeat runs, not every such curve was filed as active; note: series mostly up to about 51 µM). In a few lines:
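Antagonist mode: after a 5 min room-temperature compound exposure, cells were stimulated with 1 nM (final) TRH. Dye-loaded TRHR-HEK293 cells were used, and calcium-dependent fluorescence was followed for 3 min, with 15-point titrations run in triplicate.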

The target is the same in assay [18]. Description: qHTS assay to identify small molecule agonists of the thyrotropin-releasing hormone receptor (TRHR) signaling pathway (AID 1346891; calls by dose curve; note: series mostly up to about 58 µM). In a few lines:
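Intracellular calcium rise, read as fluorescence every second for 3 min, served as the agonist signal in dye-loaded HEK293 cells expressing TRHR; each compound ran at 15 concentrations in triplicate.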

In assay [19] the target is Estrogen receptor (Homo sapiens) (UniProt P03372). Description: qHTS assay to identify small molecule agonists of the estrogen receptor alpha (ER-alpha) signaling pathway in the presence of an antagonist (AID 1259383; calls by dose curve; note: top concentration of the series differs between compounds; nearly all actives have a fitted effect of over 15% in size). An outline of the steps:
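Agonist-mode confirmation run in the presence of 10.0nM (final) ICI-182,780 antagonist. The reporter was ERE-driven luciferase in VM7Luc4E2 cells, grown in charcoal-stripped serum. Cells were exposed to 15-concentration compound series for 22hr, then ONE-Glo luminescence was read.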

Chain of Estrogen receptor (Homo sapiens) (P03372 whole entry, looked up): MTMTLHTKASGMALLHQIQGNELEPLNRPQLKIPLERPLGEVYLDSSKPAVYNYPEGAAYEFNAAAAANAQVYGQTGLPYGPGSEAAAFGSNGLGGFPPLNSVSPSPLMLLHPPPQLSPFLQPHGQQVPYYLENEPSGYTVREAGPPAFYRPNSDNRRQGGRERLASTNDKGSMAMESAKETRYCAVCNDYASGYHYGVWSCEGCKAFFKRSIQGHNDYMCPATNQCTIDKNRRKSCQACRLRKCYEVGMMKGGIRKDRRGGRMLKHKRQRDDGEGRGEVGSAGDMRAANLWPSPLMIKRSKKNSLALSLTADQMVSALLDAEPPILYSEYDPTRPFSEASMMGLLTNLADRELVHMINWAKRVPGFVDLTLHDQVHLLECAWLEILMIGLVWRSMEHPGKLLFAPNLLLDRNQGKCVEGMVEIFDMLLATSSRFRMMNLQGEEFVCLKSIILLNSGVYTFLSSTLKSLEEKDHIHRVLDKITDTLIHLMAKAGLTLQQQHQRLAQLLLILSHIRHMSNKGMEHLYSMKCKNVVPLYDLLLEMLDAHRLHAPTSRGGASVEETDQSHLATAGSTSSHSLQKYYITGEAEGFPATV
Chain of Thyrotropin receptor (Homo sapiens) (P16473 whole entry, looked up): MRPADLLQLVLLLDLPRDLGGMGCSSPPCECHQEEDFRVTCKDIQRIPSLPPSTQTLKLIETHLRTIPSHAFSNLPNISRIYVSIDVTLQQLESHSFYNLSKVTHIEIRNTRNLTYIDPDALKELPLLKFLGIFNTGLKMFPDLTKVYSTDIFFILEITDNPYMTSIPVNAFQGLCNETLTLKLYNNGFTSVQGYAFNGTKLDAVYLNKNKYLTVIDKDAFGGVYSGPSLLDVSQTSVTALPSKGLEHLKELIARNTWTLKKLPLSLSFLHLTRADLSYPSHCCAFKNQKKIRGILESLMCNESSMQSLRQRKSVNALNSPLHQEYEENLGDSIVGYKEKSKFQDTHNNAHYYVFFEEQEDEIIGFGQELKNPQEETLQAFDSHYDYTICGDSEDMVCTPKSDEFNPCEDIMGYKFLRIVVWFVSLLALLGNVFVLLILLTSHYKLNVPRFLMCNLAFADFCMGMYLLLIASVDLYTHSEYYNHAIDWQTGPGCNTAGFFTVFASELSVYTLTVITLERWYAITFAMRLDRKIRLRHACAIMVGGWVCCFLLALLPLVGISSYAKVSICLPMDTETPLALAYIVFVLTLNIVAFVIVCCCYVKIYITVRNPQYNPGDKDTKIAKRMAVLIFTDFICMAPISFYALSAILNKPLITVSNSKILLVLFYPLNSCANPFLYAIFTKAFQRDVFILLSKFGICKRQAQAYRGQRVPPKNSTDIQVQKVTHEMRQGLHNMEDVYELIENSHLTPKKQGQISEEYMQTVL
Chain of Thyrotropin-releasing hormone receptor (Homo sapiens) (P34981 whole entry, looked up): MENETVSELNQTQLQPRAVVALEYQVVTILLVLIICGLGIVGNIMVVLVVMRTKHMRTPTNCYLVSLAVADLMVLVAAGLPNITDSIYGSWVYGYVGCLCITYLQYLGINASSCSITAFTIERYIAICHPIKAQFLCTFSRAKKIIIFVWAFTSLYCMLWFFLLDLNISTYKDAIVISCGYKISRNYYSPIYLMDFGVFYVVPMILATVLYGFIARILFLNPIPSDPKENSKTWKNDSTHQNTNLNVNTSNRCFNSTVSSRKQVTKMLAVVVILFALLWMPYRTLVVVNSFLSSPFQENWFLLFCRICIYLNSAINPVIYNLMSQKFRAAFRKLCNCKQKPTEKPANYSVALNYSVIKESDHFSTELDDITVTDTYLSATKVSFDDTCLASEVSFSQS
Chain of Estrogen receptor beta (Homo sapiens) (Q92731 whole entry, looked up): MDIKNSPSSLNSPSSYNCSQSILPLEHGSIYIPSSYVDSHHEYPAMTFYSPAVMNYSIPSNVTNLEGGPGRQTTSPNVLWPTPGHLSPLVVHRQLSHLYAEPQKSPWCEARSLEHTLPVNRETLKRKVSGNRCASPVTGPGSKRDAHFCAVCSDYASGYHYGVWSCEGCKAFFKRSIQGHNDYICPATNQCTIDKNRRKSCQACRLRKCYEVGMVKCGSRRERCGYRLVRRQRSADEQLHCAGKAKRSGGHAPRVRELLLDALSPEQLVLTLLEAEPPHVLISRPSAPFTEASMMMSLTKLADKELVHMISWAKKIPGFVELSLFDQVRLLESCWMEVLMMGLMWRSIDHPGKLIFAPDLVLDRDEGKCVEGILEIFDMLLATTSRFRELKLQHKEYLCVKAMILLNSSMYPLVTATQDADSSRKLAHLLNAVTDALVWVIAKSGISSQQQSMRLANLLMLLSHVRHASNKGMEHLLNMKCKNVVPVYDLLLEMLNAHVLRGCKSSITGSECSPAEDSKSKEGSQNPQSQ

`IC(I)I`: the Potency in [1] was 15.3 µM (active) and inactive. The Potency entry in [2], in assay [3], in assay [4], in assay [5], in assay [6] and in assay [7] was “inactive” each time. The Potency result in assay [8], in assay [9], in assay [10], in [11], in [12] and in assay [13] was “inactive” each time. The Potency entry in [14], in [15], in [17] and in assay [18] was “inactive” throughout. Besides, the call in assay [16] was inactive.

Take `CCCN1C=CN(C)C1`: the Potency entry in [1], in assay [4], in assay [5], in [6], in [19] and in [7] was “inactive” in each case. Moreover, the Potency result in assay [8], in [9], in [10], in assay [11], in assay [12] and in assay [13] was “inactive” throughout. For the same compound, the Potency entry in assay [14] and in assay [15] was “inactive” throughout. In assay [16], the compound was called inactive.

As for `CC1(C)NC(=O)N(c2ccc([N+](=O)[O-])c(C(F)(F)F)c2)C1=O`, the Potency in assay [1] was 15.4 µM (active); in [11], 17.2 µM (active) and 11.9 µM (active). For the same compound, the Potency result in [2], in assay [3], in assay [4], in [5], in assay [6] and in [7] was “inactive” each time. For the same compound, the Potency result in assay [8], in assay [10], in assay [12], in assay [14], in assay [15] and in assay [17] was “inactive” throughout. In addition, in assay [18], the Potency result was “inactive”. Further, in [16], the outcome was inactive.

Consider `Cc1ccc([N+](=O)[O-])c(C)c1`, for which the Potency result in [1], in assay [4], in assay [19], in [7], in assay [8] and in [9] was “inactive” in each case. In addition, the Potency entry in [10], in [11], in [14], in [15], in assay [17] and in assay [18] was “inactive” in each case. Also, the Potency in assay [5] was 6.11 µM (active) and inactive; in assay [6], 8.63 µM (active) and inactive; in assay [13] it was 19.3 µM (active) and inactive. The result in assay [16] was inactive.

For `CC1(C)O[C@@H]2C[C@H]3[C@@H]4C[C@H](F)C5=CC(=O)C=C[C@]5(C)[C@@]4(F)[C@@H](O)C[C@]3(C)[C@]2(C(=O)CO)O1`, the Potency entry in assay [1], in [4], in [5], in assay [6], in assay [19] and in assay [7] was “inactive” throughout. Also, the Potency entry in assay [8], in assay [9], in assay [11], in [12], in [14] and in assay [15] was “inactive” each time. For the same compound, the Potency result in assay [17] and in [18] was “inactive” in each case. In addition, in [16], the compound was classed as inactive.

Consider `C[C@]12C=CC(=O)C=C1CC[C@H]1[C@@H]3C[C@@H](O)[C@](O)(C(=O)CO)[C@@]3(C)C[C@H](O)[C@@]12F`, for which the Potency result in assay [1], in assay [4], in assay [5], in assay [6], in [19] and in assay [7] was “inactive” each time. The Potency entry in assay [8], in [9], in assay [10], in assay [11], in assay [12] and in [13] was “inactive” each time. Besides, the Potency result in [14] and in assay [15] was “inactive” each time. Also, in assay [16], the call was inactive.

For the compound `C=CC(C)(O)CCC=C(C)C` (stereo not drawn), the Potency result in assay [1], in assay [2], in [3], in [4], in assay [5] and in [6] was “inactive” each time. Moreover, the Potency entry in assay [7], in [8], in [9], in assay [10], in assay [11] and in assay [12] was “inactive” in each case. In addition, the Potency result in assay [13], in [14], in assay [15], in assay [17] and in [18] was “inactive” each time. The outcome in assay [16] was inactive.
